The campaign covered roughly 370,000 compounds. About 760 (0.21%) were called active. The full list was thinned out, with actives kept by preference. Unmarked numbers belong to inactive results.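 Rule for the calls: active = inhibition above a per-campaign cutoff: mean of compounds within control limits plus 3 SD (cut at about 15% in these data); inactive = the rest.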
The molecules below were run against Fibrinogen beta chain (Homo sapiens) (UniProt P02675) (assay: small molecules displacing Tn6 from DD(E) complex – biochemical, fluorescence polarization, human fibrin, Tn6 probe, primary screen (AID 720509;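 note: 0% = median of all compound wells on the plate and 100% = blocking peptide control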)). Conditions: Fibrin DD(E) TRITC-Tn6 fluorescence polarization displacement; at 8.3 µM; hits give high values.
Fibrinogen beta chain (Homo sapiens), sequence (P02675 whole entry, looked up): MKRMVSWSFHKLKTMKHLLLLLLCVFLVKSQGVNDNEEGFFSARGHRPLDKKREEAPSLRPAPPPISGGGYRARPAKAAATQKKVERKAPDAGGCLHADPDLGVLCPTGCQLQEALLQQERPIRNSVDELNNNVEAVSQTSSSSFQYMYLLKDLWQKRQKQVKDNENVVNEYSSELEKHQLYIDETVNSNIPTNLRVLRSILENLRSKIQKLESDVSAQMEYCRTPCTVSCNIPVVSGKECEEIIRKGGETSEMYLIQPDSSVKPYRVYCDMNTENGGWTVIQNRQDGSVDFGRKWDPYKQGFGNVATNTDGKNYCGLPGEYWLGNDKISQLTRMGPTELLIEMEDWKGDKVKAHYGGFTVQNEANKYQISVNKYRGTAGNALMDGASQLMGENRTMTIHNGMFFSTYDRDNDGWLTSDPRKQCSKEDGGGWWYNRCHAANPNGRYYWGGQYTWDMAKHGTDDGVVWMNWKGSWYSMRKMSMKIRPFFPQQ

Structure (SMILES)	inhibition
CCc1nc2ccccc2c(C(=O)OC2CCCCC2=O)c1C (stereo unspecified)	-0.37%
Cc1cccc(N(C(=O)c2csnn2)C(C(=O)NCc2ccccc2)c2ccncc2)c1 (stereo unspecified)	1%
CCCCNC(=O)c1ccccc1NC(=O)c1ccccc1N(C)S(C)(=O)=O	2.47%
Cc1ccc(-c2nc(C)sc2CC(=O)OCC(=O)Nc2c(F)cccc2F)cc1	4.3%
CCOC(=O)C1CCCN(Cc2nc(N)nc(Nc3ccc(C)cc3)n2)C1 (stereo unspecified)	-3.73%
CCOC(=O)N1CCN(Cc2nc3cc(NC(=O)CC)ccc3n2CC)CC1	-8.37%
Cc1oc2nc(SCC(=O)Nc3ccc(S(N)(=O)=O)cc3)nc(NC(=O)c3ccccc3)c2c1C	24.4% (active)
CONc1nc2nonc2nc1NOC	15.3% (active)
Nc1nc(SCC(=O)NNc2c(Cl)cc(Cl)cc2Cl)n[nH]1	8.94%
Cc1nc2nc3c(cn2n1)C(=O)CC(c1ccccc1)C3 (stereo unspecified)	4.63%
CCn1ccnc1CN(C)C(=O)c1ccc2nc(Cc3ccc(OC)cc3)oc2c1	-4.19%
COC(=O)[C@]12C[C@H](CC(=O)NCc3cccc(C(F)(F)F)c3)C(=O)N(Cc3ccc4c(c3)OCO4)C1=C[C@H](COCc1ccccc1)O[C@@H]2C	-3.35%
C[C@@H]1CN([C@H](C)CO)C(=O)CCCn2cc(nn2)CO[C@H]1CN(C)S(=O)(=O)c1ccc(Oc2ccccc2)nc1	-1.11%
Cc1cc(NS(=O)(=O)c2ccc(NC(=O)CSc3nnc(-c4ccc(C(C)(C)C)cc4)n3Cc3ccco3)cc2)nc(C)n1	6.53%
CCN(CC)C(=O)CC[C@@H]1CC[C@]2(CCCN(S(=O)(=O)C3CCCCC3)C2)O1	-5.4%
CN(C)CCCn1c(N)c(C#N)c2nc(C#N)c(C#N)nc21	15.8% (active)
O=C(COC(=O)c1ccc(F)cc1F)Nc1ncccn1	2.94%
O=c1c2ccccc2nc2n1C(CSCc1cccc(C(F)(F)F)c1)CS2 (stereo unspecified)	2.51%
COc1ccc(C(CNC(=O)c2ccc(OCc3cscn3)cc2)N2CCCC2)cc1 (stereo unspecified)	2.19%

Structure (SMILES)	inhibition
COc1ccc(N(CC(=O)NC2CCCCC2)S(=O)(=O)c2c(C)[nH]c(=O)[nH]c2=O)cc1	6%
CCn1nnc2cc(C(=O)Nc3ccc(C(=O)OC(C)C)cc3)ccc21	-3.39%
N#Cc1ccc(S(=O)(=O)NCC(=O)OCC(=O)NCCc2ccccc2)cc1	-8.48%
O=C(Nc1ccc(N2CCOCC2)cc1)c1cccc2c(-c3ccc(F)c(F)c3)coc12	-1.54%
CC(=O)N/C(=C\c1ccc(F)cc1)C(=O)NC(Cc1ccccc1)C(=O)O (stereo unspecified)	2.99%
CC(=O)OC(C)C[N+](C)(C)C (stereo unspecified)	3.71%
O=C(NC1CCc2ccccc21)C12CN(Cc3ccccc3)CC1C(c1cccc([N+](=O)[O-])c1)=NO2 (stereo unspecified)	1.76%
CC(C)CN1CC(C)C(=O)N(c2ccccc2)C1=S (stereo unspecified)	11.7%
CC(C)CCNC(=O)CC1C(=O)N(Cc2ccccc2)C(C)c2nc3ccccc3n21 (stereo unspecified)	5.33%
COc1ccc(-c2c(-c3cc(OC)cc(OC)c3)n(C)c3ccc(-c4ccn[nH]4)cc23)cc1	7.03%
O=C(NCc1ccccc1Cl)C1CCN(c2ncnc3c2nc2n3CCCCC2)CC1	-4.73%
CSC1=NN(c2ccccc2)CN(c2ccccc2)N1C	-0.87%
CC(=O)Nc1ccc(OCCC[n+]2cccc(C(=O)[O-])c2)cc1	-1.3%
O=C(COc1ccc(Cl)cc1)NCCSc1ccccc1	-0.51%
COc1ccc(C(=O)C2CCCN(S(=O)(=O)c3cccc(C)c3)C2)c(C)c1 (stereo unspecified)	-7.45%
COc1ccc(NC(=O)c2cc([N+](=O)[O-])ccc2NC(=O)CNC2CCCCC2C)c(OC)c1 (stereo unspecified)	-3.72%
COc1ccc([C@H]2OC(=O)C[C@H]2C(=O)N2CCN(c3ccccc3F)CC2)cc1OC	-0.84%
CCN(CC)CCCC(C)n1c2nc(=O)[nH]c(=O)c-2nc2cc(Cl)ccc21 (stereo unspecified)	0.53%
O=C(NNc1cc(Cl)cc(Cl)c1)c1c(F)cccc1Cl	1.43%

Structure (SMILES)	inhibition
Cc1nc(-c2ccc(F)cc2)c(CC(=O)N2CCN(S(=O)(=O)c3ccc(F)cc3)CC2)s1	-5.03%
CC[C@@H]1CC2=C(C(=O)OC(C)(C)O2)[C@@H](CC)O1	-4.34%
Cc1cc(=O)oc(C)c1C(=O)NCCN(C)Cc1ccccc1	-1.95%
S=c1[nH]cc(-c2ccc(Cl)cc2)n1-c1ccccc1	1.55%
CCCCNC(=O)Nc1c(C)cc(SC#N)cc1C	-1.9%
Cn1cc(-c2ccccc2)cc(C#N)c1=O	-5.81%
C[C@@H]1CN([C@H](C)CO)S(=O)(=O)c2ccc(C#CC3CCCCC3)cc2O[C@H]1CN(C)C(=O)Cc1ccncc1	2.11%
CC(=O)n1cc([C@@H]2C=C(C(=O)N3CCN(Cc4ccc5c(c4)OCO5)CC3)O[C@H](OCc3ccc(CO)cc3)C2)c2ccccc21	3.52%
CCCN(CC(=O)Nc1ccc(OC)c(OC)c1)CC(=O)Nc1ccc(F)c(F)c1F	7.52%
O=C(NCc1ccccc1)c1ccc(CNc2c(N3CCCC3)c(=O)c2=O)cc1	-2.33%
O=C(Nc1ccc(Cl)cc1)Nc1ccc(Oc2cccnc2)nc1	-12.2%
COc1ccc(Nc2nc(-c3ccccc3)cs2)cc1	16.7% (active)
Cc1nnc2n1N=C(c1ccc3c(c1)NC(=O)CO3)CS2	0.86%
Cc1ccc(NC(=O)CN2CCc3ccccc3C2)cc1	15.8% (active)
Cc1cc(C)c2nc(NC(=O)C3CCCO3)sc2c1 (stereo unspecified)	15.3% (active)
CC(C)Oc1cc(F)ccc1-c1cc(C(=O)Nc2cccc(Cl)c2)[nH]n1	-6.05%
Cn1ccc(=Nc2ccc(NC(=O)c3ccc(N=c4ccn(C)c5ccc([N+](=O)[O-])cc45)cc3)cc2)cc1	-6.27%
COCC(C)n1c(C)cc(C(=O)COc2ccc(C)nc2[N+](=O)[O-])c1C (stereo unspecified)	2.28%

Reference: PubChem BioAssay AID720509 (The Scripps Research Institute Molecular Screening Center, 2013)
